Screens: PubChem BioAssay, Sanford-Burnham Center for Chemical Genomics
Shown are actives, neighbours in structure and some others; about 2.2% of the full set was active somewhere.
TRAIL sens C8 = caspase-8 TRAIL sensitization; 360,000 compounds, 1% hits; NB7+C8 cells + TRAIL, ATPlite viability luminescence; AID 624354; inhibition (viability loss, TRAIL sensitization), % at 10 µM;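 active = compounds causing at least 50% loss of cell viability in the single-dose screen, relative to plate controls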
hiPSC survival = enhancers of human iPSC single-cell survival. 360,000 compounds, 0.044% hits. survival enhancement, % at 20 µM. AID 602274. hiPSC single-cell survival, ATPlite luminescence; 100% = ROCK inhibitor wells, 0% = DMSO; in the data active = survival enhancement above about 18%;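 also: cells exposed to compounds for 16 hours before the ATP read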
HIF-2a inh = HIF-2a inhibition; 360,000 compounds, 0.72% hits; AID 624352; 786-0 RCC cells HIF-2a reporter, luciferase luminescence, overnight; inhibition, % at 18.8 µM;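 active = inhibition of the luminescence signal of 40% or more relative to plate controls, in a single-dose primary screen at 18.75 µM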
CF NFkB block = blocks PAF-induced NF-kB reporter in cystic fibrosis cells | inhibition, % at 5 µM | KKLEB NF-kB-GFP reporter, GFP fluorescence overnight | 360,000 compounds, 0.86% hits;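 active = at least 50% inhibition at 5 µM, scaled per plate between neutral and stimulator controls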;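 also: PAF is a Pseudomonas aeruginosa culture filtrate used as stimulus; plate controls were PAF-stimulated DMSO wells for no effect and unstimulated DMSO wells for full effect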
KKLEB cytotox = counter-screen for CF NF-kB inhibitors: cytotoxicity. KKLEB CF airway cells viability, ATPlite luminescence, overnight; hits give low values; cells stimulated with P. aeruginosa culture filtrate. activity change (cytotoxicity), % at 5 µM. 360,000 compounds, 0.36% hits. AID 602141;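 active = corrected activity change at or below -50% at 5 µM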
PPC-1+TRAIL kill = PPC-1 cancer cell killing with TRAIL present. PPC-1 cells + TRAIL, ATPLite viability luminescence. cell killing (% activity), % at 4 µM or 5 µM. 220,000 compounds, 0.41% hits. AID 1443;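 active = cell killing above 50% in the first pass at 4 µM, then a duplicate retest at 5 µM averaging 50% or more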;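 also: plate controls were cells with TRAIL plus DMSO for no effect and medium-only wells lacking cells for full effect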
Mdm2-MdmX confirm = confirmation of inhibitors of human Mdm2/MdmX interaction, set 2. 740 compounds, 99% hits. SaOS-2 split-luciferase Mdm2/MdmX complementation, luminescence. shares compounds with HIF-2a inh. inhibition, % at 8 µM;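 active = mean inhibition of the luminescence signal across two replicates at or above 26 percent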
Target sequence (O15151 whole entry, looked up): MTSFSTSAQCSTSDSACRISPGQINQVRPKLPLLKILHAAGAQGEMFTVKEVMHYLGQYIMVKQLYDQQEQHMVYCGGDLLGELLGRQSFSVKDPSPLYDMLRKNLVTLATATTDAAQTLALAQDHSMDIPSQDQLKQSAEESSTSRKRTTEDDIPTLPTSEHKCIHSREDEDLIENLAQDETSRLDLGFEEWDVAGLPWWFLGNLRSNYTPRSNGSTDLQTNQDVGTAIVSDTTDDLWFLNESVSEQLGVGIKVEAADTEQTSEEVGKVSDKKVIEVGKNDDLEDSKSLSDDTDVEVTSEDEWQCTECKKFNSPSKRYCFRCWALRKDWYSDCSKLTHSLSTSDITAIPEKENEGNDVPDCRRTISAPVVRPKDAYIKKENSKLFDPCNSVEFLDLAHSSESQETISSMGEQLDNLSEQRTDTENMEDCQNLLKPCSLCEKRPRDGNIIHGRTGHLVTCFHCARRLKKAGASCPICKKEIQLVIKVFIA
Target sequence (Q00987 whole entry, looked up): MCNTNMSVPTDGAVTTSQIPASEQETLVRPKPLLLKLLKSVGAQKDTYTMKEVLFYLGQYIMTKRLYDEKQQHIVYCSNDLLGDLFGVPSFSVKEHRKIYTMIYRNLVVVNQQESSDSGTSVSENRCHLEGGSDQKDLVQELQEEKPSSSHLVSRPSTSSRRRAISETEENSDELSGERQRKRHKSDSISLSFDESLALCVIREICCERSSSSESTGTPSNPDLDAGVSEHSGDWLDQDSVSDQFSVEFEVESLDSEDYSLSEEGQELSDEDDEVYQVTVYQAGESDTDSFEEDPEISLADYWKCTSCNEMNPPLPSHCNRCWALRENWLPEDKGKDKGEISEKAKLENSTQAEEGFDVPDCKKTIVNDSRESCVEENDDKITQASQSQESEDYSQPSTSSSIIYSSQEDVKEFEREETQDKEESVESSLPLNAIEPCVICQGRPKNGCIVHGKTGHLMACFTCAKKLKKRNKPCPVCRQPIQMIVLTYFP
HIF-2a conf = HIF-2a inhibition, single concentration confirmation | shares compounds with HIF-2a inh | 786-0 RCC cells, HIF-2a luciferase reporter luminescence, overnight | inhibition, % at 18.8 µM | 1,800 compounds, 56% hits | AID 651580;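 active = mean inhibition across four replicates of at least 40 percent at the single tested concentration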
HIF-1a counter = inhibits HIF-1a reporter, a counter-screen for HIF-2a inhibitors. 1,800 compounds, 72% hits. MiaPaCa-2 HIF-1a luciferase reporter, desferoxamine, overnight. shares compounds with HIF-2a inh. inhibition, % at 18.8 µM;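 active = mean inhibition of the reporter signal across four replicates at the single tested dose of 50% or more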
The depositor's hits bear a star.

`COc1cccc(-c2cnc3c(NC(C)=O)cc(-c4ccc(C(=O)N5CCOCC5)cc4)cn23)c1` gave TRAIL sens C8 5, hiPSC survival -2, HIF-2a inh 19, CF NFkB block 12 and KKLEB cytotox -18.
Screening O=C(CN(CC1CCCO1)C(=O)CNS(=O)(=O)c1ccccc1)NCCc1ccccc1 (configuration not stated) returned TRAIL sens C8 -2, hiPSC survival 1, HIF-2a inh 6, CF NFkB block 5 and KKLEB cytotox -7.
For CCOc1ccc(CCN2C(=S)N([C@@H](Cc3ccc(O)cc3)CN3CCC[C@@H]3CN3C(=S)NC[C@@H]3CC(C)C)C[C@@H]2CC(C)C)cc1 the results were TRAIL sens C8 -5, hiPSC survival -1, HIF-2a inh -26, CF NFkB block 33 and KKLEB cytotox -4.
For O=C1c2cccc3c([N+](=O)[O-])ccc(c23)C(=O)N1c1ccc(Cl)cn1 the results were TRAIL sens C8 39, hiPSC survival 1, HIF-2a inh 31, CF NFkB block 9, KKLEB cytotox -11, PPC-1+TRAIL kill 23 and Mdm2-MdmX confirm 103*.
Screening CCc1nnc(NC(=O)c2nc(Cl)ccc2Cl)s1 returned TRAIL sens C8 4, hiPSC survival 0, HIF-2a inh -11, CF NFkB block 0 and KKLEB cytotox 8.
For CCN(CC)S(=O)(=O)c1c(OC)cc(C)c(Cl)c1C the results were TRAIL sens C8 -11, hiPSC survival 2, HIF-2a inh 7, CF NFkB block 15, KKLEB cytotox -10 and PPC-1+TRAIL kill 13.
For CCOC(=O)c1ccc(S(=O)(=O)Nc2nc3cc(S(=O)(=O)NC4=NCCCCC4)ccc3s2)cc1 the results were TRAIL sens C8 10, hiPSC survival 0, HIF-2a inh 8, CF NFkB block -22, KKLEB cytotox 12 and PPC-1+TRAIL kill -12.
Screening O=C(CCl)Nc1cccc(-c2cnc3ccccc3n2)c1 returned TRAIL sens C8 94*, hiPSC survival -3, HIF-2a inh -27, CF NFkB block 88*, KKLEB cytotox -64*, PPC-1+TRAIL kill 13 and Mdm2-MdmX confirm 102*.
`CC(=NNC(=O)c1ccncc1)c1ccccc1Cl` gave TRAIL sens C8 -9, hiPSC survival -1, HIF-2a inh -13, CF NFkB block 0 and KKLEB cytotox 21.
`CSC(SC)=C(C#N)C(=O)c1ccccc1` gave TRAIL sens C8 10, hiPSC survival 0, HIF-2a inh 90*, CF NFkB block 26, KKLEB cytotox -50*, PPC-1+TRAIL kill 2, HIF-2a conf 89* and HIF-1a counter -5.
`N#C/C(=C\c1ccc([N+](=O)[O-])cc1)c1ccccn1` gave TRAIL sens C8 11, hiPSC survival 3, HIF-2a inh -231, CF NFkB block 10, KKLEB cytotox -13 and PPC-1+TRAIL kill -21.
Screening Cc1cccc(C)c1NC(=O)C(c1ccccc1)N(C)CCc1ccccc1 (configuration not stated) returned TRAIL sens C8 6, hiPSC survival 7, HIF-2a inh 5, CF NFkB block -17 and KKLEB cytotox 10.
Screening Cc1ccccc1/C=C/C(=O)c1ccc([N+](=O)[O-])o1 returned Mdm2-MdmX confirm 100*.
`Cc1ccc(C(=O)Nc2ccc3c(c2)OCCO3)c(C)c1` gave TRAIL sens C8 87*, hiPSC survival -1, HIF-2a inh 52*, CF NFkB block -19, KKLEB cytotox -29, HIF-2a conf 70* and HIF-1a counter 45.
For O=C(CCN1C(=O)/C(=C/c2ccccc2)SC1=S)NCCc1ccc(O)cc1 the results were TRAIL sens C8 22, hiPSC survival 0, HIF-2a inh 25, CF NFkB block -3, KKLEB cytotox -4 and Mdm2-MdmX confirm 102*.
Screening COc1ccc(-c2csc(NC(=O)c3ccccc3F)n2)cc1 returned TRAIL sens C8 5, hiPSC survival -1, HIF-2a inh -223, CF NFkB block -5 and KKLEB cytotox -3.
Screening Cn1cc(C(C[N+](=O)[O-])c2ccccc2)c2ccccc21 (configuration not stated) returned TRAIL sens C8 39, hiPSC survival 0, HIF-2a inh 96*, CF NFkB block 3, KKLEB cytotox -7, HIF-2a conf 5 and HIF-1a counter 29.
For CCOC(=O)COc1ccc(S(=O)(=O)Nc2cccc(SC)c2)cc1 the results were TRAIL sens C8 7, hiPSC survival 1, HIF-2a inh 50*, CF NFkB block 4, KKLEB cytotox -3, PPC-1+TRAIL kill 26, HIF-2a conf 18 and HIF-1a counter -1.
For COc1ccc2cc1Oc1ccc(cc1)C[C@H]1c3cc(c(OC)cc3CCN1C)Oc1c(OC)c(OC)cc3c1[C@H](C2)N(C)CC3 the results were TRAIL sens C8 3, hiPSC survival -3, HIF-2a inh 11, CF NFkB block 27, KKLEB cytotox -14, PPC-1+TRAIL kill 24 and Mdm2-MdmX confirm 102*.
Screening O=C(Cc1ccccc1)Nc1nccs1 returned TRAIL sens C8 -5, hiPSC survival -1, HIF-2a inh 11, CF NFkB block 2 and KKLEB cytotox 3.
Screening CCOc1ccc(C2(C)CC(=O)N(C)C2=O)cc1 (configuration not stated) returned TRAIL sens C8 -4, hiPSC survival 1, HIF-2a inh 13, CF NFkB block -5 and KKLEB cytotox 0.
For COc1ccc(C(C2C(=O)CC(C)(C)CC2=O)C2C(=O)CC(C)(C)CC2=O)cc1 the results were TRAIL sens C8 -8, hiPSC survival 0, HIF-2a inh 14, CF NFkB block 0, KKLEB cytotox -6 and PPC-1+TRAIL kill 2.
`COc1ccc(OCc2cccc(C(=O)NN)c2)cc1` gave TRAIL sens C8 33, hiPSC survival -1, HIF-2a inh 61*, CF NFkB block 2, KKLEB cytotox 3, PPC-1+TRAIL kill 26, HIF-2a conf 70* and HIF-1a counter -121.
